Measurements from ChEMBL document CHEMBL3988442, “University of Dundee, Small-Polar-MMV Screening Library” (2021).
Hit rate of the full screen: of about 85,000 compounds, about 440 (0.52%) showed an effect of 50% or more. What follows is part of a selection rich in strong results, with near analogues and random picks from the rest.

Assay: In vitro enzyme assay to detect hydrolysis of chlorophenol red-beta-D-[…] directly proportional to the number of Toxoplasma stably expressing beta-galactosidase
Assay type: functional, organism-based, Toxoplasma gondii
Parameters: scale not given: in the data most compounds retested in dose-response had high values

Row | Compound | Percent Effect (50 µM) [%] | Percent Effect (10 µM) [%]
1 | CCCc1nc(C)cc(NCCO)n1 | 22.28 | –
2 | Cc1cc(C(=O)Nc2cnn(CC(F)(F)F)c2)nc(N(C)C)n1 | – | 54.34
3 | CCNCc1ccc(OCc2ccc3c(c2)OCCO3)cc1.Cl | – | 57.45
4 | Cc1cc(S(C)(=O)=O)c(C)c(S(=O)(=O)NC2CCCC2)c1 | – | -4.298
5 | c1cncc(C2=NOC3(CCN(Cc4c[nH]c5ccccc45)CC3)C2)c1 | – | 26.44
6 | CN(C)c1cc(CNC(=O)c2ccncc2)ccn1 | -1.688 | –
7 | COc1ccc(C(=O)N2CCC(Oc3cccc(C)c3)(C(=O)O)CC2)o1 | – | -1.229
8 | CC(N)(CO)c1ccc(Br)cc1 (centres undefined) | 5.046 | –
9 | Cc1ccc(S(=O)(=O)N2CCNC(=O)C2)cc1C(N)=O | 3.593 | –
10 | CNCc1ccc(OCc2ccc3c(c2)OCCO3)cc1.Cl | – | 14.53
11 | CCn1nc(C)c2nc(C(C)C)nc(NCC(C)C)c21 | – | 49.36
12 | CCC(C)Oc1ccc(CNCCNS(C)(=O)=O)cc1Cl (centres undefined) | – | 19.69
13 | Cn1cc(CC(=O)Nc2ccc(I)cn2)cn1 | -1.266 | –
14 | Clc1ccccc1-c1cc(CNc2ncnc3c2CCNCC3)no1 | – | 22.17
15 | Cc1ccc2[nH]c(CN3CCC(O)C3)cc(=O)c2c1 (centres undefined) | -10.62 | –
16 | O=C(NCCNc1ncccn1)C1CC(=O)N(Cc2ccccn2)C1 (centres undefined) | – | 66.32
17 | O=C(NCCCN1CCOCC1)c1ccc(-n2ccc3ccccc32)s1 | – | 19.43
18 | CCn1nc(C)c2nc(C(C)C)nc(NCC(C)O)c21 (centres undefined) | – | 75.76
19 | COc1ccc(CC(C)(C#N)NC(C)=O)cc1OC (centres undefined) | 14.61 | –
20 | CCN(Cc1ccncc1)c1cc(C2CCNCC2)nc(C)n1 | – | 30.82
21 | COc1c(C(=O)NCc2cccnc2)nnn1Cc1ccc(C)cc1 | – | 3.825
22 | Cc1nc(C2(O)CCCNCC2)sc1CCOc1ccc(F)cc1.Cl (centres undefined) | – | 11.11
23 | Cc1cccc(C(=O)Nc2c(C(=O)N(C)C)nn(C)c2C)c1 | – | 18.52
24 | CC(C)(C(=O)N1CCC(N)CC1)c1cccc(F)c1 | 80.98 | –
25 | CCn1nc(C)c2nnn(CC(=O)Nc3ccc(C)cc3)c(=O)c21 | – | 5.455

Row | Compound | Percent Effect (50 µM) [%] | Percent Effect (10 µM) [%]
26 | CCn1nc(C)c2nc(C(C)C)nc(NCCOC)c21 | – | 21.04
27 | O=C(NC1CC1)C1CCCN1c1ccc2nnnn2n1 (centres undefined) | 14.68 | –
28 | O=C(c1cc(-c2cccs2)cs1)N1CCSCC1 | – | -31.67
29 | Cc1ccc(C(=O)Nc2nc(C)no2)cc1 | – | 2.71
30 | Cc1cc(C)nc(NC(=O)C(C)C)n1 | 3.231 | –
31 | Cc1ccsc1CN(C)C(=O)C(CN)c1ccccc1 (centres undefined) | -6.582 | –
32 | COCCC1CN(C(=O)c2ccc(C)c(F)c2)CCO1 (centres undefined) | -2.005 | –
33 | NCCOc1cccc(C(F)(F)F)n1 | -9.845 | –
34 | COCCn1cnnc1CNc1cc(C)nc2c(C)c(C)nn12 | – | -11.49
35 | Cn1ncc(C(=O)N2CCN(S(C)(=O)=O)CC2)c1Cl | – | 77.51
36 | CCC(=O)NC1CCCN(Cc2ccc(NC(C)=O)cc2)C1 (centres undefined) | – | 8.052
37 | Cc1ccc(CNC(=O)N2Cc3ccccc3C2)cn1 | -21.35 | –
38 | COC(=O)c1ccc(NS(=O)(=O)c2cnc(NC(C)=O)s2)cc1 | – | 53.94
39 | CC(NC(=O)c1ccc(Cl)cc1)c1nnc(SCC(=O)O)n1C (centres undefined) | – | 78.32
40 | O=C(NCCN1CCCCC1)c1cnccn1 | 1.153 | –
41 | O[C@@H]1CN(c2nc3ccccc3o2)CC[C@H]1c1ccc2c(c1)OCO2 | – | 30.32
42 | COc1ccc(Nc2nc3c(C)nn(C)c3c(=O)n2C)cc1 | – | 8.6
43 | CCn1ncc(-c2cc(C(F)(F)F)nc(N3CCC(N)CC3)n2)c1C | – | 74.85
44 | O=C(Nc1cccc(F)c1)NC1CCN(Cc2ccncc2)CC1 | – | 6.4
45 | Cc1ccc(CN(CCCn2ccnc2)Cc2cccs2)s1.O=C(O)CC(O)(CC(=O)O)C(=O)O | – | 13.55
46 | O=C1CCc2ccccc2N1Cc1ncccn1 | 0.3291 | –
47 | Cc1cc(C(=O)N2CCN(c3nc4c(C(C)C)cccc4s3)CC2)no1 | – | 14.68
48 | Cc1ccc(CN2Cc3nnn(C)c3C(COCC(=O)N(C)C)C2)s1.O=C(O)C(F)(F)F (centres undefined) | – | -13.89
49 | Cc1ccc(CN2Cc3nnn(C)c3C(COCc3ccccn3)C2)s1.O=C(O)C(F)(F)F.O=C(O)C(F)(F)F (centres undefined) | – | 13.37
50 | NCc1ccc(N)nc1 | -3.539 | –

Row | Compound | Percent Effect (50 µM) [%] | Percent Effect (10 µM) [%]
51 | COc1cccc(CNCc2ccccn2)c1 | 10.94 | –
52 | CCOc1ncccc1C(=O)N1CCCN(C)CC1 | 3.231 | –
53 | Cc1c(N)cnn1C1CCOCC1 | -9.55 | –
54 | Cc1cccc(NC(=O)C2CCCNC2)n1 (centres undefined) | -13.07 | –
55 | CC(C)C(N)C1(CO)CCC1 (centres undefined) | -14.82 | –
56 | CS(=O)(=O)c1ccc(-c2cc(O)cc(CCC3CCCCN3)c2)cc1 (centres undefined) | – | 50.66
57 | CC1COCCN1CCNS(C)(=O)=O (centres undefined) | -4.94 | –
58 | CCN(CC(C)C#N)C(=O)c1ccc(Br)o1 (centres undefined) | 96.74 | –
59 | CCS(=O)(=O)CCC(=O)Nc1cccc(F)c1 | 5.162 | –
60 | CCCC(=O)N1CCC(O)(Cn2c(CC)nc3ccccc3c2=O)CC1.Cl | – | -0.06406
61 | COc1ccc2[nH]cc(-c3ccnc(NC4CCCC4)n3)c2c1 | – | 56.3
62 | Cc1cc(CN2CCOC(Cn3nc(C)cc3C)C2)on1 (centres undefined) | – | -42.92
63 | CC(=O)NC(C(=O)N(C)Cc1cccs1)C(C)C (centres undefined) | 4.166 | –
64 | CSCc1nnc(SCC(=O)NC2(C#N)CCCC2)o1 | 9.959 | –
65 | O=C(CN1CC(c2nc(C3CC3)no2)C1)N1CCOCC1.O=C(O)C(=O)O | – | 76.44
66 | Cc1oc(-c2ccoc2)nc1CN1CCC[C@H]1CO | – | 75.83
67 | NCC(O)c1ccncc1 (centres undefined) | 1.266 | –
68 | CCCc1nc(NCCCOC)c2c(n1)c(C)nn2CC | – | 90.71
69 | CC(C(=O)Nc1sccc1C(N)=O)N(C)CCOc1ccccc1 (centres undefined) | – | 66.89
70 | Cc1c(-c2nc(-c3cccc(CN4CCOCC4)c3)no2)cnn1C | – | 8.571
71 | CCC(C#N)NC(=O)c1ccc(Oc2cccnc2)cc1 (centres undefined) | – | -3.821
72 | CCc1nc(C2CCCN2CC(=O)NCCc2ccsc2)no1 (centres undefined) | – | 89.95
73 | O=C(COc1ccc2c(c1)OCO2)NCc1ccco1 | – | -39.93
74 | COc1ccc(NC(=O)c2ccc(Br)cn2)cc1CO | -27.31 | –
